The test concerns the target T1, Tyrosine-protein kinase TXK (Homo sapiens) (UniProt P42681).
T1 sequence (whole entry): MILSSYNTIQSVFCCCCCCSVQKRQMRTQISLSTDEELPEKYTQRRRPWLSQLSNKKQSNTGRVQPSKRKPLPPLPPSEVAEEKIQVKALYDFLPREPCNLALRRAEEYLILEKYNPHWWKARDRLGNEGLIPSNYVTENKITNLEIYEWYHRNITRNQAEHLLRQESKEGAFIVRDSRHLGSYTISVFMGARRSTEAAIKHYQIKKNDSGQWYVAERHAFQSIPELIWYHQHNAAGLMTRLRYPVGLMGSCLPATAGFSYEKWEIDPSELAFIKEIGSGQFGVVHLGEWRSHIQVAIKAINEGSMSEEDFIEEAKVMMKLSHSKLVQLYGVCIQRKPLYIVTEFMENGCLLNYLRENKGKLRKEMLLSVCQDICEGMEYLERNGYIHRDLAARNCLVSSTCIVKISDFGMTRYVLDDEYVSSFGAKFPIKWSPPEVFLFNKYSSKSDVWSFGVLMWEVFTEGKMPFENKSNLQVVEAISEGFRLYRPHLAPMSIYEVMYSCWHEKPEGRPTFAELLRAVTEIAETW
The note with it: at 1 µM.
For the compound `Cn1nc2c3c(cccc31)C(=O)c1ccccc1-2`, the residual activity was 82%.

For the compound `COc1ccc(CNc2nc(N(CCO)CCO)nc3c2ncn3C(C)C)cc1`, the residual activity was 87%.

For `CO[C@@H]1[C@H](N(C)C(=O)c2ccccc2)C[C@H]2O[C@]1(C)n1c3ccccc3c3c4c(c5c6ccccc6n2c5c31)C(=O)NC4`, the residual activity was 82%.

As to `C[C@@H](N)[C@H]1CC[C@H](C(=O)Nc2ccncc2)CC1`, the residual activity stood at 100%.

Take `Cc1cc(Nc2nc(-c3ccccc3)nc3ccccc23)n[nH]1`: the residual activity came out at 30%.

For `O=C1Nc2ccc(Br)cc2/C1=C\c1cc2c([nH]1)CCCC2`, the residual activity worked out at 107%.

For the compound `Cc1cc2ncc(-c3ccccc3)nc2cc1C`, the residual activity stood at 90%.

Consider `CCN(CC)C(=O)c1ccc(Nc2nc(OCC3CCCCC3)c3nc[nH]c3n2)cc1`, for which the residual activity came out at 49%.

Take `O=C1c2ccccc2-[n+]2ccc3c([nH]c4ccccc43)c21`: the residual activity stood at 75%.

For `Cc1ccc(S(=O)(=O)/C=C/C#N)cc1`, the residual activity was 79%.

`c1ccc2c(-c3ccncc3)c[nH]c2c1`: the residual activity amounted to 109%.

Turning to `Cc1cncc2cccc(S(=O)(=O)N3CCCN(C(=O)CN)C[C@H]3C)c12`, the residual activity amounted to 100%.

As for `N#CCCc1ccc2c(c1)-c1[nH]c3ccc([N+](=O)[O-])cc3c1CC(=O)N2`, the residual activity is 26%.

On to `c1ccc(-c2n[nH]c3c2oc2ccccc23)cc1`, for which the residual activity amounted to 97%.

As to `CO[C@H]1C[C@@H]2CC[C@@H](C)[C@@](O)(O2)C(=O)C(=O)N2CCCC[C@H]2C(=O)O[C@H]([C@H](C)C[C@@H]2CC[C@@H](O)[C@H](OC)C2)CC(=O)[C@H](C)/C=C(\C)[C@@H](O)[C@@H](OC)C(=O)[C@H](C)C[C@H](C)/C=C/C=C/C=C/1C`, the residual activity turned out to be 109%.

The term residual activity denotes the signal under treatment as a percentage of the control signal.
